# Measurements published in PubChem BioAssay (NCATS).
# Records with an inconclusive call do not appear. Active and inactive are the calls of the source. Calls follow the shape of the dose curve; as a rule, active = well fitted inhibition curve with a large enough effect; inconclusive = small, poorly fitted or top-dose-only effect, or effect the other way; inactive = flat fitted curve, though single readings scatter.
# Target: ATP-dependent 6-phosphofructokinase (Trypanosoma brucei brucei) (UniProt O15648)
# Sequence (O15648 whole entry, looked up): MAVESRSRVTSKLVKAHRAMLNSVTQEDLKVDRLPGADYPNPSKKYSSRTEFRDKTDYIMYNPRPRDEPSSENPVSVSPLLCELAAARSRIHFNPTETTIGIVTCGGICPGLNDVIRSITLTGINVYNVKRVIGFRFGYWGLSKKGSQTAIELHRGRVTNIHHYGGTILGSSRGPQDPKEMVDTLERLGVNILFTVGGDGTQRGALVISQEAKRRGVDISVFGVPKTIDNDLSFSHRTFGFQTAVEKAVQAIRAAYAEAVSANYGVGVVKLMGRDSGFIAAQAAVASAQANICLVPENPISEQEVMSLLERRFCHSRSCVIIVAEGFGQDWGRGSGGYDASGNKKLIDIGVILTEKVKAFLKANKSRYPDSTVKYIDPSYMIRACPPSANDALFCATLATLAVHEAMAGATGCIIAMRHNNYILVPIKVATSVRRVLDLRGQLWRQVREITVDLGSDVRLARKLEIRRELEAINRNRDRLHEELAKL
# Test: qHTS Assay to Find Inhibitors of T. brucei phosphofructokinase: hit validation (AID 492961);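 also: luminescence reports ADP formed as PFK phosphorylates fructose-6-phosphate with ATP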
# Conditions: T. brucei PFK, ADP-Glo luminescence; series mostly up to 51.4 µM; activity change, negative = inhibition: at the top concentration
# Summary of the method: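 Percent activity derived from corrected luminescence, normalized between 0x and 1x enzyme controls, then fitted to concentration-response curves. Conditions: 1.25 nM PFK, 0.1 mM ATP, 0.5 mM F6P, 45 min RT.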
# % is scaled to controls: 0 for no effect and ±100 for the full control effect.
row,Compound,"activity change, negative = inhibition"
1,O=NN(CCCl)C(=O)NC1CCCCC1,-4.37% (inactive)
2,S=P(N1CC1)(N1CC1)N1CC1,-1.7% (inactive)
3,CCOC(=O)c1ccc(OC(=O)CCCCCN=C(N)N)cc1,6.85% [at 24.3 µM] (inactive)
4,NC(=O)c1cccnc1,-3.92% (inactive)
5,OC(Cn1cncn1)(Cn1cncn1)c1ccc(F)cc1F,-0.0258% (inactive)
6,CN1CCN(c2c(F)cc3c(=O)c(C(=O)O)cn(CCF)c3c2F)CC1,6.19% (inactive)
7,CN(Cc1cc(Br)cc(Br)c1N)C1CCCCC1,-4.64% (inactive)
8,Cc1cccc(Nc2ccncc2S(=O)(=O)NC(=O)NC(C)C)c1,3.43% [at 24.3 µM] (inactive)
9,C#CCN[C@@H]1CCc2ccccc21,-11.7% (inactive)
10,CC[C@H](NC(C)C)[C@H](O)c1ccc(O)c2[nH]c(=O)ccc12,3.84% (inactive)
